Bioassay records: PubChem BioAssay, National Center for Advancing Translational Sciences (NCATS)
An excerpt weighted towards active compounds, which were near 6.9% of everything screened.
BAZ2B inh: BAZ2B (human) inhibition. Q9UIF8. AlphaScreen BAZ2B-H3K14Ac peptide displacement. Potency, µM (doses to about 114 µM), usual class: inhibitors. hit rate 4.4% among 360,000. AID 504333; further: nearly all actives have a fitted effect of over 60% in size
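BAZ2B 50 nM plus b-H3(5-23)K14Ac 50 nM, PBS pH 7.4/0.01% Tween-20, 30 min RT; compound added (max 110 uM), 30 min RT; streptavidin donor/Ni-chelate acceptor beads 10 ug/mL final, 20 min dark; AlphaScreen read.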
L3MBTL1 inh: L3MBTL1 (human) inhibition | Q9Y468 | AlphaScreen L3MBTL1–H3K9me1 peptide binding | Potency, µM (titrated, usually from 57.1 µM), hits mostly inhibitors | hit rate 0.66% among 230,000; further: nearly all actives have a fitted effect of over 60% in size
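L3MBTL1 (50 nM) pre-complexed 30 min with biotinylated H3(1-15)K9me1 peptide (75 nM), then compounds added for 30 min at room temperature; AlphaScreen streptavidin donor/nickel chelate acceptor beads (10 ug/mL final) read after 30 min dark incubation.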
HP1b binding inh: blocks HP1-beta chromodomain binding to methylated histone tails; hit rate 0.56% among 390,000; P83916; Potency, µM (top dose mostly 114 µM), actives largely listed as inhibitors; AlphaScreen HP1-beta / biotin-H3K9me3 peptide binding; further: nearly all actives have a fitted effect of over 70% in size
Target sequence (P83916 whole entry, looked up): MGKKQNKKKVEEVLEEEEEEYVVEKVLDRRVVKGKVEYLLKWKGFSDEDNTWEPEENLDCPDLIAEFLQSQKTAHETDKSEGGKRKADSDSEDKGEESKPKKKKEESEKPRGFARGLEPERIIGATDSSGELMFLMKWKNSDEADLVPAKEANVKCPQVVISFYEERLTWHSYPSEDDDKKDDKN
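Compound inhibition of the preformed complex between 50 nM HP1-beta and 50 nM biotinylated H3K9me3 peptide was read by AlphaScreen. Buffer was PBS pH 7.4 with 0.01% Tween-20. Incubations ran 30 min at room temperature, with 10 ug/mL donor/acceptor beads.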
PLK1 PBD inh: inhibitors of human PLK1 polo-box domain binding | P53350 | Plk1 PBD binding of FITC phosphopeptide, fluorescence polarization | Potency, µM, most hits filed as inhibitors | hit rate 2.8% among 360,000; further: series mostly up to about 57 µM; nearly all actives have a fitted effect of over 65% in size
JMJD2A Tudor: inhibitors of human JMJD2A Tudor domain; AID 504339; AlphaScreen JMJD2A-Tudor / H3K4me3 peptide binding; hit rate 4.4% among 390,000; O75164; Potency, µM (series often up to 114 µM), hits mostly inhibitors; further: nearly all actives have a fitted effect of over 50% in size
VDR inh: blocks the human vitamin D receptor | P11473 | VDR-SRC2-3 peptide fluorescence polarization, 2 h | Potency, µM, most hits filed as inhibitors | hit rate 0.93% among 400,000 | AID 504847
Target sequence (P11473 whole entry, looked up): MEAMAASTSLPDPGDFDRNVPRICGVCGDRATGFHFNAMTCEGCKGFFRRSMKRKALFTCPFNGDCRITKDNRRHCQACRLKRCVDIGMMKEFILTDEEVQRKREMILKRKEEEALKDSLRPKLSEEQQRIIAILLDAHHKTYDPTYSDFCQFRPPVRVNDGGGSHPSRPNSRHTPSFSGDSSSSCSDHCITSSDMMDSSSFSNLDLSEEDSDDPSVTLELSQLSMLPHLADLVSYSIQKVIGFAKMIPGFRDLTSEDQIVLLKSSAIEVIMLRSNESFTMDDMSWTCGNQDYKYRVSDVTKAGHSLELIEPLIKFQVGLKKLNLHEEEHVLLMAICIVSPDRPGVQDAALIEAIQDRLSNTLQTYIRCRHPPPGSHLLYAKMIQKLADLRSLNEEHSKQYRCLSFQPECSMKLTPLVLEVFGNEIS
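Compounds are added to VDR with labelled SRC2-3 coactivator peptide and held 2 h at room temperature. Inhibition of the VDR–peptide interaction is then read as a change in fluorescence polarization.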
Hits are given with their value; - = inactive; ? = inconclusive; . = no result shown; ! = a repeat was not active; [ ] = another dose, or the depositor's remark. The call rests on the fitted dose curve; in most records, active means well fitted curve in the direction sought with a large enough effect; inconclusive means small, poorly fitted or top-dose-only effect, or another doubt; inactive means no such curve, though single readings can be large; an effect the other way counts as inactive or inconclusive.

SMILES | BAZ2B inh | L3MBTL1 inh | HP1b binding inh | PLK1 PBD inh | JMJD2A Tudor | VDR inh
COc1ccccc1C(=O)Nc1nnc(S(=O)(=O)N2CCCCC2)s1 | - | . | - | - | - | -
Cn1ccnc1SC(=O)N1c2ccccc2Sc2ccccc21 | ? | . | - | - | 20µM | -
C=CCSC1=C(C#N)C(c2ccccc2Cl)CC(=O)N1 (stereo unspecified) | - | - | - | ? | - | ?
COc1cc(NC(=O)C2CCN(S(=O)(=O)c3ccc(N4CCCC4=O)cc3)CC2)cc(OC)c1 | - | . | - | 29.9µM | ? | -
Cc1ccc(C(=O)CSc2nnc(-c3ccco3)n2Cc2ccccc2)cc1 | - | - | - | 2.7µM | ? | ?
O=C(COC(=O)c1ccc2ncsc2c1)Nc1ncc(Cl)cc1Cl | 50.1µM | ? | - | - | ? | -
COCc1c(C(=O)OC)nnn1-c1ccc(C(F)(F)F)cc1[N+](=O)[O-] | - | - | - | 26.7µM | ? | -
CC(C)OC(=O)CSc1nc2ccccc2s1 | - | . | - | ? | -[11.4 µM] | -
CCc1ccc(Nc2n[n+](-c3ccccc3)c(-c3ccc(OCc4ccccc4)cc3)s2)cc1 | 50.1µM | - | - | ? | - | -
CCN(CC)c1ccc(NC(=O)c2ccc3c(c2)c(C)c(C)n3C)cc1 | 11µM | . | 35µM | - | 18µM | -
CN(C)c1ccc(NC(=O)C2C3C=CC(C3)C2C(=O)O)cc1 (stereo unspecified) | 35µM | . | - | - | ? | ?
C(=N\N1CCN(C(c2ccccc2)c2ccccc2)CC1)/c1ccc2c(c1)OCO2 | ? | - | ? | - | 22µM | -
O=C(Nc1cccnc1)c1cc(-c2cccc(Cl)c2)on1 | - | . | - | 24µM | 25µM! | 79µM!
O=C1OC2(c3ccccc31)c1ccccc1-c1ccccc12 | . | . | - | - | - | -
CC1CC(C)(C)N(C(=O)CN2C(=O)c3ccccc3C2=O)c2ccccc21 (stereo unspecified) | - | - | - | - | - | -
CN(C(=O)CCCOc1ccc2[nH]c(=O)ccc2c1)C1CCCCC1 | . | . | . | . | . | -
CCCC1OC2C[C@@H]3[C@H]4CCC5=CC(=O)C=C[C@]5(C)[C@H]4C(O)C[C@]3(C)[C@]2(C(=O)CO)O1 (stereo partly specified) | . | . | - | . | - | -
CS(=O)(=O)Nc1nc2n(n1)C(c1ccccc1)C=C(c1ccc(Br)cc1)N2 (stereo unspecified) | - | - | - | - | - | ?
Cc1nc(N2CCCCC2)c2ccsc2n1 | 5µM | . | ? | - | 0.79µM | -
COc1ccc(C2C(C(C)=O)=C(C)Nc3ncnn32)cc1[N+](=O)[O-] (stereo unspecified) | - | . | - | - | 89.1µM | -
COc1ccccc1CNC(=O)c1ccc2c(c1)nnn2C1CCCC1 | - | . | - | . | - | -
COc1ccccc1NC(=O)N1CCN(C)CC1 | 50µM | - | - | - | 40µM | -
NC(=O)C1(N2CCCCC2)CCN(CCCC(=O)c2ccc(F)cc2)CC1 | . | . | . | . | . | -
CCOC(=O)c1c(/N=C/c2ccc(C)cc2O)sc2c1CCC2 | ? | - | - | - | - | -
O=C1C(C2=NC(C(=O)O)C3C(=O)N(c4ccccc4)C(=O)C23)=C(O)c2ccccc21 (stereo unspecified) | - | - | - | - | 15.8µM | -
SMILES | BAZ2B inh | L3MBTL1 inh | HP1b binding inh | PLK1 PBD inh | JMJD2A Tudor | VDR inh
COC(=O)/C=C1\SC(N2CCOCC2)=C(c2ccc(OC)cc2)C1=O | 45µM | - | - | 15µM | - | ?
CC1CCCCN1Cc1c(O)ccc2c(=O)c(-c3nc4ccccc4s3)coc12 (stereo unspecified) | - | - | - | 21µM | -[11.4 µM] | -
COc1cc(C(=O)Nc2nc3c(s2)Cc2c(Br)ccc(OC)c2-3)cc(OC)c1OC | - | . | - | . | - | -
CCOc1ccc(/C=N/N2CCN(Cc3ccccc3)CC2)cc1 | 50.1µM | ? | ? | - | ? | -
COc1ccc2c(c1OC)C(=O)OC2CC(=O)c1ccc(O)c(O)c1 (stereo unspecified) | ? | . | - | - | 5.01µM | -
COC(=O)CC/C(O)=C1\C(=O)CC(C)(C)CC1=NCCc1nc2ccccc2[nH]1 | - | . | - | 21µM | ? | -
CCOC(=O)c1c(C)[nH]c(N=Nc2ccc(C)cc2C)c1C | 14.1µM | ? | 22.4µM | - | 50.1µM | -
CCc1sc(C(=O)Nc2ncccc2O)cc1C | 50.1µM | . | - | - | - | -
COc1ccc(Nc2c3c(nc4ccc(NC(=O)/C=C/c5cccc(OC)c5OC)cc24)CCCC3)cc1OC | 10µM | . | ? | . | 14µM | -
CC(C)OCc1cc(CN2CCN(c3cccc(C(F)(F)F)c3)CC2)c(O)c2ncccc12 | 25µM | . | - | . | ? | -
CCN(CC)C(=O)COc1ccc2oc(-c3ccco3)cc(=O)c2c1 | ? | - | - | - | ? | -
Oc1ccc(/C=N/N2CCN(C3c4ccccc4-c4ccccc43)CC2)c(O)c1 | ? | ? | ? | - | 39.8µM | -
O=C(Nc1cccc(C(F)(F)F)c1)c1cc(Br)cc2c1OCC2 | - | - | - | - | - | -
COc1nccnc1NS(=O)(=O)c1ccc(NC(=O)c2cccc(C)c2)cc1 | 79µM | - | - | - | - | -
COc1ccc(C(CC(=O)O)NS(=O)(=O)c2ccc3c(c2)N(C(C)=O)CC(C)O3)cc1 (stereo unspecified) | - | . | - | 27µM | - | -
CCc1ccccc1OCC(=O)Nc1cc(S(=O)(=O)N2CCOCC2)ccc1N1CCCCC1 | - | - | - | - | - | -
C=C1CC[C@H](O)C/C1=C/C=C1\CCC[C@]2(C)[C@H]1CC[C@H]2[C@@H](C)/C=C\[C@@H](C)C(C)C | . | . | . | . | . | -
CC(=O)c1ccc(NC(=O)C(Cc2ccccc2)n2cccc2)cc1 (stereo unspecified) | - | . | - | 13µM | -[11.4 µM] | ?
CCc1cc(C(=O)N2CCN(C(=O)c3ccccc3)CC2)sc1C | - | - | - | - | - | -
CCC(=O)Nc1cc(-c2cccc(C)c2)nn1-c1ccccc1 | - | . | - | . | - | -
Cc1cccc(NC(=O)CSc2nc3c(oc4ccccc43)c(=O)n2Cc2ccco2)c1 | - | . | - | . | - | -
c1ccc(OCCOCCOc2ccccc2)cc1 | . | . | - | - | - | -
CCc1nn2c(=O)c(S(=O)(=O)Nc3ccc(C)c(C)c3)c(C)nc2s1 | ? | . | - | . | - | -
Cc1cc(NC(=O)C(=O)NCCN2CCN(S(C)(=O)=O)CC2)ccc1Br | - | - | - | - | - | -
CCN1/C(=C/c2sc(-c3ccccc3C)c[n+]2C)Sc2ccccc21 | - | . | - | - | ? | -
CCOC(=O)c1oc2nc(C)c3c(c2c1N)CC(C)(C)OC3 | - | - | ? | 12µM | 16µM | ?
c1ccc(Cc2nn3c(-c4ccncc4)nnc3s2)cc1 | - | - | - | 24µM | - | ?
